# ELG1 repair inh = qHTS screen for small molecules that inhibit ELG1-dependent DNA repair in human embryonic kidney (HEK293T) cells expressing luciferase-tagged ELG1. HEK293T ELG1-luciferase reporter, luminescence, 16 h; DNA damage induced by 5-fluorouridine. Potency, µM (top dose mostly 46.1 µM), inactives show top-dose activity change, negative = inhibition, actives largely listed as inhibitors. 330,000 tested, 2.3% active; also: % is scaled to controls: 0 for no effect and ±100 for the full control effect; nearly all actives have a fitted effect of over 55% in size
#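 HEK293T cells expressing luciferase-tagged ELG1 (2,000/well) received 5-Fluorouridine plus compound or DMSO for 16 hr at 37 °C. Luciferase was read by ONE-Glo luminescence after 30 min at room temperature.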
# KB-3-1 cytotox = qHTS assay for MDR1-selective chemotherapeutics: Primary screen using the parental adenocarcinoma cell KB-3-1; KB-3-1 viability, CellTiter-Glo ATP luminescence, 72 h; 400,000 tested, 1.4% active; Potency, µM (series often up to 46.1 µM), usual class: cytotoxic; AID 1347075, 2019; also: % is scaled to controls: 0 for no effect and ±100 for the full control effect; nearly all actives have a fitted effect of over 60% in size
#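 Parental KB-3-1 viability, qHTS format: 72 h compound exposure, 37 °C; CellTiter-Glo; media-only wells and DMSO plates as controls; concentration-effect fits on corrected data.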
# KB-V1 cytotox = qHTS assay for MDR1-selective chemotherapeutics: Primary screen using the drug-selected MDR subline cells KB-V1; 400,000 tested, 3.4% active; Potency, µM (doses to about 46.1 µM), actives largely listed as cytotoxic; KB-V1 MDR cells viability, CellTiter-Glo, 72 h; also: % is scaled to controls: 0 for no effect and ±100 for the full control effect; nearly all actives have a fitted effect of over 60% in size
#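 Luminescent ATP read-out (CellTiter-Glo, 10 min) measures survival of drug-selected KB-V1 MDR cells after 72 h, 37 degrees C compound exposure. Medium: phenol-red-free DMEM, 10% FBS. Values from fitted concentration-response curves.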
# SW480 rerep = A quantitative high throughput screen for small molecules that induce DNA re-replication in SW480 colon adenocarcinoma cells | SW480 DNA re-replication, Hoechst DNA content imaging, 48 h | Potency, µM (titrated, usually from 46.1 µM), inactives show top-dose re-replication activation, actives largely listed as activators | 340,000 tested, 1.8% active | AID 624297, 2012; also: % of control where 0% means no effect; nearly all actives have a fitted effect of over 55% in size
#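 Image-based DNA-content assay: after two days of treatment, nuclei were labelled with the DNA dye Hoechst and imaged, and hits were compounds raising the count of nuclei showing high fluorescence intensity.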
# MCF10A rerep = A quantitative high throughput screen for small molecules that induce DNA re-replication in MCF 10a normal breast cells; MCF 10A DNA re-replication, Hoechst nuclear intensity, 48 h; Potency, µM (series often up to 46.1 µM), for the others: at the top dose activity, positive = re-replication, hits mostly activators; 350,000 tested, 2.9% active; AID 624296, 2012; also: % of control where 0% means no effect; nearly all actives have a fitted effect of over 50% in size
# Starred values were filed as active, the others as inactive; i = inactive; u = inconclusive; x = not tested or not shown. Hits are enriched below; roughly 8.2% of the tested compounds scored in any of these assays. Calls follow the shape of the dose curve; as a rule, active = well fitted curve in the direction sought with a large enough effect; inconclusive = small, poorly fitted or top-dose-only effect, or another doubt; inactive = no such curve, though single readings can be large; an effect the other way counts as inactive or inconclusive. Potency is read from the fitted curve at half-maximal effect.
SMILES,ELG1 repair inh,KB-3-1 cytotox,KB-V1 cytotox,SW480 rerep,MCF10A rerep
COc1ccc(C(=O)N/N=C/c2ccc(OC)c(COc3ccc(F)cc3)c2)cc1,15µM*,x,x,3%,u
COc1ccc(-c2nc3ccccn3c2NC2CCCCC2)cc1SC1CCCCC1,u,u,i,u,12µM*
O=C(COC(=O)c1ccccc1O)NC12CC3CC(CC(C3)C1)C2,u,i,i,1%,4%
Cc1ccc(/C=C(\C#N)c2nc(-c3cc4c(ccc5ccccc54)oc3=O)cs2)cc1,x,i,u,x,x
COc1ccc(CCNC(=O)C(=O)NCC(c2cccnc2)N2CCN(c3ccccc3)CC2)cc1 (centres undefined),x,u,i,x,x
O=C(/C=C/c1cccc([N+](=O)[O-])c1)c1ccc([N+](=O)[O-])o1,x,u,i,u,1.6µM*
Cc1cccc(Nc2cc(=O)n(C)c(=O)n2C)c1,x,i,i,x,x
COc1ccc(/C=N/Nc2nc(-c3ccc(Cl)cc3)cc(C(F)(F)F)n2)cc1OC,u,i,7.3µM*,-4%,26%
CCOC(=O)c1[nH]c(C)c(C(=O)Nc2ccc(C)c(Cl)c2)c1C,1%,u,i,u,21µM*
CN1CCN(C(=O)C[C@@H]2CC[C@@H]3[C@H](COC[C@@H](O)CN3Cc3cccc(Cl)c3)O2)CC1,x,i,i,x,x
CCOC(=O)c1c(NC(=O)c2ccccc2Br)sc2c1CCc1ccccc1-2,-26%,i,13µM*,16µM*,u
N#Cc1c(-c2ccc(F)cc2)cc(-c2cccs2)nc1SCC(=O)O,-17%,i,i,u,23µM*
O=C(OCC1OC(n2ncc(=O)[nH]c2=O)C(OC(=O)c2ccccc2)C1OC(=O)c1ccccc1)c1ccccc1 (centres undefined),-1%,i,i,u,u
Cc1cc(C)cc(NC(=O)CSc2oc(-c3cccs3)nc2S(=O)(=O)c2ccc(Br)cc2)c1,x,i,i,x,x
Cc1ccc(C(=O)Nc2nc(C(N)Cc3ccc(C(F)(F)F)cc3)cs2)cc1 (centres undefined),x,i,i,x,x
Cc1cccc(NC(=O)CSc2nc(C)nc3c2c(=O)n(C)c(=O)n3C)c1,-9%,i,i,13%,4%
Clc1cccc(Cl)c1/C=N/Nc1c(Cl)cncc1Cl,u,4.6µM*,u,8.2µM*,2.6µM*
COc1ccc(NC(=O)c2cc3cccc(OC)c3oc2=Nc2ccc(C(=O)O)cc2)cc1OC,u,u,i,-18%,0%
CCOc1ccc(NC(=O)C(NS(=O)(=O)c2ccc3c(c2)CCN3C(C)=O)C(C)C)cc1 (centres undefined),x,i,i,x,x
CCCCCCCn1ccc(=N)cc1,u,4.6µM*,i,u,u
Cc1sc2c(c1C)c(=O)n(-c1ccc(Cl)cc1)c(=O)n2CC(=O)c1ccccc1,x,i,i,x,x
CCOC(=O)CNC(=S)SC,2%,i,i,254%,0%
COc1ccc(OC2CCN(S(=O)(=O)c3cccc(F)c3)CC2)cc1,u,i,i,-5%,15%
Cc1nc2ncnn2c(Nc2ccc3c(c2)OCO3)c1Cc1ccccc1,-25%,u,16µM*,17%,21%
CCCOc1ccc(C(=O)Nc2sc3c(c2C(=O)OCC)CCCCC3)cc1,x,i,u,x,x
SMILES,ELG1 repair inh,KB-3-1 cytotox,KB-V1 cytotox,SW480 rerep,MCF10A rerep
Cc1ccccc1C(=O)Nc1nnc(CC(=O)N/N=C/c2cn(Cc3ccccc3)c3ccccc23)s1,-14%,u,i,21µM*,6.5µM*
Cc1cc(NCCCn2ccnc2)n2c(nc3ccccc32)c1C#N,-17%,i,i,3%,u
Cc1cccc(-c2n[nH]c(=S)n2C)c1,-4%,u,21µM*,-5%,-1%
Cc1c(/C=N/Nc2nc3ccccc3[nH]2)c2ccccc2n1C,-4%,u,u,u,16µM*
Cc1ccc(-n2nc3c(=O)n(C(C)C(=O)NCc4ccc(Cl)cc4)nc(C)c3c2C)cc1 (centres undefined),u,8.2µM*,i,-1%,0%
c1ccc(-c2cc(-c3nnc4n3N=C(c3ccc5ccccc5c3)CS4)[nH]n2)cc1,u,i,7.3µM*,u,4.1µM*
C=CC12C=CC=CN1C(C(=O)OC)=C(C(=O)OC)C(C(=O)OC)=C2C(=O)OC (centres undefined),-19%,i,18µM*,-90%,-10%
CCc1ccc(C(O)c2ncc(-c3ccccc3Cl)[nH]2)cc1 (centres undefined),x,i,i,x,x
Oc1ccc(C=NNC(=S)Nc2cccnc2)nc1,x,i,3.7µM*,13µM*,u
Cc1csc2nc3cc(C(N)=O)ccc3c(=O)n12,u,i,u,-43%,-5%
CCC(=O)Nc1cccc(C(=O)/C=C/c2ccccc2)c1,u,u,i,u,8.2µM*
CCN(C(=O)c1ccco1)c1nc(CC(=O)Nc2ccc(Cl)cc2)cs1,u,i,16µM*,12µM*,12µM*
COc1cc2nc(=S)n3[nH]c(COc4ccccc4C)nc3c2cc1OC,u,u,0.92µM*,-5%,12%
CCn1ncc2c(OCc3ccc(C#N)cc3)cc(C)nc21,26µM*,i,u,5%,u
O=C(CCn1nnc2ccccc21)Nc1nnc(Cc2ccccc2)s1,-14%,i,16µM*,-4%,8%
COc1cccc(CC(=O)OCC(=O)N(C)CC(=O)Nc2ccccc2Cl)c1,3%,i,i,-16%,-1%
COc1cc(F)cc(-c2ccc3c(c2)c(C#Cc2ccsc2)c(-c2cc(OC)cc(OC)c2)n3C)c1,u,i,i,4%,u
Cc1nn(C)c(C(=O)Nc2ccn(Cc3c(F)c(F)cc(F)c3F)n2)c1[N+](=O)[O-],-19%,i,13µM*,-1%,12%
COc1cccc(N2CC(O)Cn3c2nc2c3c(=O)n(CCCc3ccccc3)c(=O)n2C)c1 (centres undefined),23µM*,i,u,-8%,1%
Cc1ccnc(NC(=S)N2CCN(c3ccc(Cl)cc3)CC2)c1,x,i,i,x,x

# Screens deposited in PubChem by National Center for Advancing Translational Sciences (NCATS).
